Screens deposited in PubChem by National Center for Advancing Translational Sciences (NCATS).
RORgamma inh: ROR gamma (mouse) transcription inhibition; P51450; Drosophila S2 Gal4-RORgamma UAS-luciferase reporter, 20 h; Potency, µM (highest dose often 53.6 µM), inactives show at the top dose activity change, negative = inhibition, actives largely listed as inhibitors; hit rate 5.4% among 310,000; AID 2551; further: nearly all actives have a fitted effect of over 60% in size
Target sequence (P51450 whole entry, looked up, the tested form may be a part): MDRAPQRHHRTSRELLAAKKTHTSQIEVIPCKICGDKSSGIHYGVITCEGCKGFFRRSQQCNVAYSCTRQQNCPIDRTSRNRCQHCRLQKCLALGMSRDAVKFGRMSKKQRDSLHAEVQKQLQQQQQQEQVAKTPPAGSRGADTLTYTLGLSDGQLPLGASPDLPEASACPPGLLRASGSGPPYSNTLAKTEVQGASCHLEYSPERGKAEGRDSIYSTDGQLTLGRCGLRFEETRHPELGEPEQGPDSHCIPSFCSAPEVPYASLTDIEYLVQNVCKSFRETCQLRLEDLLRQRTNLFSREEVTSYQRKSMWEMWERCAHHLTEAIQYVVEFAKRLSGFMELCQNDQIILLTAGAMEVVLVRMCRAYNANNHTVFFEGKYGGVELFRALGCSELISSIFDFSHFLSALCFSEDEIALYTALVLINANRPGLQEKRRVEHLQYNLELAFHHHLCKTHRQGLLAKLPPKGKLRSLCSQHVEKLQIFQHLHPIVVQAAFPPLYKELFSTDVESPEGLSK
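Read-out: Photinus luciferase luminescence; inhibitors lower reporter signal. Insect Schneider cells with Gal4-ROR gamma fusion under metallothionein promoter, UAS reporter; 700 uM final copper sulfate induction, 20 hr, ambient temperature.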
DT40 TDP1 CPT: DT40-hTDP1 cell growth loss with CPT; chicken DT40 Tdp1-/-;hTDP1 cells + 20 nM CPT, ATP luminescence, 48 h; Potency, µM (top dose mostly 46.2 µM), for the others: at the highest dose activity change, negative = growth inhibition, actives largely listed as inhibitors; hit rate 12% among 420,000; further: nearly all actives have a fitted effect of over 55% in size
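Chicken DT40 Tdp1-/- cells complemented with human TDP1, 400 cells/well, exposed to compounds plus 20 nM camptothecin for at least 48 h at 37 C; viability read as ATP content by CellTiter-Glo luminescence.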
Gal4-VP16 FLuc: Gal4-VP16 reporter inhibition counter-screen; Drosophila S2 Gal4-VP16 UAS-luciferase, luminescence, 20 h; Potency, µM (highest dose often 53.6 µM), inactives show at the highest dose activity, negative = inhibition, most hits filed as inhibitors; hit rate 3.5% among 310,000;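 further: Gal4-VP16 expression switched on by copper sulfate through the metallothionein promoter; nearly all actives have a fitted effect of over 50% in size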
TDP1 cell noCPT: qHTS for Inhibitors of human tyrosyl-DNA phosphodiesterase 1 (TDP1): qHTS in cells in absence of CPT. Potency, µM (series often up to 46.2 µM), for the others: top-dose activity change, negative = growth inhibition, usual class: inhibitors. hit rate 15% among 420,000. DT40 Tdp1-/- hTDP1 cells, no CPT, ATP luminescence, 48 h. AID 686978, 2013; further: nearly all actives have a fitted effect of over 55% in size
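Cells were dispensed at 400 per well, compounds added by pin tool, plates incubated ≥48 hr at 37 °C, then CellTiter-Glo added for 30 min at room temperature before luminescence reading. Line: DT40 Tdp1-/- complemented with hTDP1; camptothecin omitted.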
TDP1 inh: blocks human tyrosyl-DNA phosphodiesterase 1; Q9NUW8; recombinant TDP1, AlphaScreen DNA substrate cleavage; Potency, µM (series often up to 130 µM), for inactives: at the top dose activity change, negative = inhibition, usual class: inhibitors; hit rate 0.28% among 350,000; further: nearly all actives have a fitted effect of over 40% in size
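AlphaScreen read-out: signal falls as enzyme removes the 3' tyrosine-FITC from a 5'-biotinylated DNA oligo (15 nM, 5 min, RT). Enzyme was E. coli-made recombinant Tdp1 at 1 nM, exposed to compound for 15 min beforehand; beads 10 ug/ml, 10 min.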
Numbers without * were called inactive; [ ] = remark or other dose. In the library only some 19% were active in any assay of this set; here they are far more common. The call rests on the fitted dose curve; in most records, active means well fitted curve in the direction sought with a large enough effect; inconclusive means small, poorly fitted or top-dose-only effect, or another doubt; inactive means no such curve, though single readings can be large; an effect the other way counts as inactive or inconclusive. On the % scale 0 is the no-effect control and ±100 the full control effect; potency means the concentration at half of the fitted maximal effect.

`COc1ccc(C)cc1S(=O)(=O)N(CC(=O)Nc1cccc([N+](=O)[O-])c1)c1ccc(C)c(C)c1` gave RORgamma inh -25.1%, DT40 TDP1 CPT 16.4µM*, Gal4-VP16 FLuc 11.3%, TDP1 cell noCPT inconclusive and TDP1 inh 4.5%.
CC(C)N(C)Cc1nnnn1CC(=O)NCCc1cccc(C(F)(F)F)c1 was read as RORgamma inh 0.5%, DT40 TDP1 CPT 20.2%, Gal4-VP16 FLuc 4.1%, TDP1 cell noCPT -9.2% and TDP1 inh 4.9%.
Screening CN(C)c1ccc(CNC(=O)Cn2c(=O)oc3cc(S(=O)(=O)NCc4ccccc4)ccc32)cc1 returned DT40 TDP1 CPT inconclusive, TDP1 cell noCPT inconclusive and TDP1 inh 6.6%.
For CC1CCCCC1NC(=S)Nc1ccc(Cl)cc1Cl (centres undefined) the results were RORgamma inh 3.55µM*, DT40 TDP1 CPT -2.3%, Gal4-VP16 FLuc inconclusive, TDP1 cell noCPT inconclusive and TDP1 inh 2.6%.
Screening Cc1csc(C(C)N(C)C(=O)c2cc(NC(=O)C3CCC3)c3c(c2)nc(-c2ccncc2)n3C)n1 (centres undefined) returned DT40 TDP1 CPT 8.5% and TDP1 cell noCPT 6.3%.
`Cc1cc(NC(=O)c2c(F)cccc2F)n(-c2nc3ccccc3[nH]2)n1` gave RORgamma inh 3.55µM*, DT40 TDP1 CPT inconclusive, Gal4-VP16 FLuc 6.31µM*, TDP1 cell noCPT 11.2µM* and TDP1 inh 10.3%.
COc1ccccc1-n1cc(-c2ccc(Br)cc2)[nH]c1=S was read as RORgamma inh 4.47µM*, DT40 TDP1 CPT 16.4µM*, Gal4-VP16 FLuc 10µM* and TDP1 cell noCPT 13µM*.
Screening O=C(CCS(=O)(=O)c1ccccc1)NC12CC3CC(CC(C3)C1)C2 returned RORgamma inh -21.9%, DT40 TDP1 CPT -4.9%, Gal4-VP16 FLuc -2.7%, TDP1 cell noCPT -16.2% and TDP1 inh 3.5%.
Screening CCOc1ccccc1NC(=O)c1ccc(F)c(S(=O)(=O)N2CCN(c3ccc(F)cc3)CC2)c1 returned DT40 TDP1 CPT inconclusive, TDP1 cell noCPT inconclusive and TDP1 inh 7.8%.
For COc1ccc(C(C(=O)NC2CCCC2)N(C(=O)c2snc(-c3ccc(F)cc3)c2N)c2ccc(OC)cc2)cc1 (centres undefined) the results were RORgamma inh -0.6%, DT40 TDP1 CPT 8.2µM*, Gal4-VP16 FLuc -3.1%, TDP1 cell noCPT 3.66µM* and TDP1 inh 4.0%.
`O=C(CCc1ccccc1)NNC(=O)c1cc(Cl)ccc1O` gave RORgamma inh inconclusive, DT40 TDP1 CPT inconclusive, Gal4-VP16 FLuc 1.8% and TDP1 cell noCPT 23.1µM*.
Screening Clc1ccc(OCCn2ccnc2)cc1Cl returned RORgamma inh 10.7%, DT40 TDP1 CPT -0.3%, Gal4-VP16 FLuc -8.4%, TDP1 cell noCPT inconclusive and TDP1 inh 4.3%.
For Cc1cc(Nc2ccccc2O)c2ccccc2n1 the results were RORgamma inh 8.6%, DT40 TDP1 CPT inconclusive, Gal4-VP16 FLuc inconclusive, TDP1 cell noCPT inconclusive and TDP1 inh 8.3%.
Screening CCOc1ccccc1CNC(=O)CSc1n[nH]c(-c2ccccc2Cl)n1 returned DT40 TDP1 CPT 13µM*, TDP1 cell noCPT 23.1µM* and TDP1 inh 2.7%.
`CCOC(=O)c1c(NC(=O)c2ccc(S(=O)(=O)N3CCOCC3)cc2)sc2c1CC(C)(C)NC2(C)C` gave RORgamma inh -43.3%, DT40 TDP1 CPT inconclusive, Gal4-VP16 FLuc 2.2%, TDP1 cell noCPT inconclusive and TDP1 inh 3.9%.
For COc1ccc(C/C(N)=N/OC(=O)c2cccc([N+](=O)[O-])c2)cc1 the results were RORgamma inh 2.4%, DT40 TDP1 CPT inconclusive, Gal4-VP16 FLuc -28.0%, TDP1 cell noCPT inconclusive and TDP1 inh 5.1%.
`CCOc1ccccc1NC(=O)c1ccc(OCC)c([N+](=O)[O-])c1` gave RORgamma inh 5.7%, DT40 TDP1 CPT inconclusive, Gal4-VP16 FLuc -0.6%, TDP1 cell noCPT -29.4% and TDP1 inh 5.6%.
CCc1cc2c(=O)c(-c3nc4ccccc4[nH]3)coc2c(CN2CCCCC2C)c1O (centres undefined) was read as RORgamma inh -23.6%, DT40 TDP1 CPT inconclusive, Gal4-VP16 FLuc 1.9%, TDP1 cell noCPT 10.3µM* and TDP1 inh 5.5%.
`COc1ccccc1-c1cnc(C(O)c2ccc(CN3CCCC3)cc2)[nH]1` (centres undefined) gave DT40 TDP1 CPT -3.5% and TDP1 cell noCPT -14.8%.
